The text below walks through data of PubChem BioAssay (NCI).

The panel holds about 83,000 compounds, 20% with a hit somewhere; the sample as a whole holds those more often.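 Activity criterion: percent growth below 10, measured after cells in 96-well plates were exposed to a single compound concentration for 48 hours.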 Values without a mark were called inactive. The source made the active and inactive calls.

The test system of the test is EKVX NSCLC. Briefly: NCI-60 one-dose screen, 48 h (100 = growth as untreated, 0 = no growth, -100 = all killed). The following applies: 10 µM unless noted. The procedure: Growth inhibition of the EKVX human Non-Small Cell Lung tumor cell line is measured as a screen for anti-cancer activity. Cells are grown in 96 well plates and exposed to the test compound for 48 hours. Compounds are tested at a single concentration, which is 10^-5 M for most compounds. The reported endpoint is percent growth (GI% or GIPRCNT), where numbers from 0 - 100% represent growth inhibition, and numbers from -100% - 0 represent cell death. For example, a value of 40 represents 60% growth inhibition. A value of 0 means no net growth occurred over the course of the experiment. A value of -40 indicates 40% of cells at the beginning of the experiment died by the end of the experiment. A value of -100 means all cells are dead at the end of the experiment.
NCI-60 Human Tumor Cell Lines Screen was performed using the standard one-dose NCI protocol, which is described in more detail at https://dtp.cancer.gov/discovery_development/nci-60/default.htm.
Compounds with GIPRCNT values below 10 were considered active. Activity score was based on GIPRCNT using the following formula: […]
Score is 0 for GIPRCNT values of 100 or above, 50 for GIPRCNT values of 0, and 100 for GIPRCNT values of -100.
For `Cc1ccncc1NC=O`, the growth was 101%. The same measure for `COc1cccc(C2C(C#N)=C(N)Oc3cc4c(cc32)OCO4)c1` (stereo not given): 47.9%; for `COc1cc(C2CC(c3ccc(Cl)cc3)=NN2C(C)=O)ccc1Oc1ccnc2cc(Cl)ccc12` (stereo not given): 51.9%. The result for `Clc1ccc(-c2cnc3nonc3n2)s1` reads 107%.

For `O=C1/C(=C/c2ccccc2)SC(=Nc2ccccc2)N1Nc1ccccc1`, the growth is 18.9%. The same measure for `COc1ccc(-c2cc(C(=O)Nc3ccc(C)cc3)nc3[nH]c(=O)sc23)cc1`: 73.3%. As for `COc1cc(C2CC(c3ccc(Cl)cc3)=NN2C=O)ccc1Oc1ccnc2cc(Cl)ccc12` (stereo not given), the growth was 59%.

With `COc1ccc(-c2conc2-n2nc(-c3ccccc3)nc2-c2ccccc2)cc1`, the growth is 101%.

`COc1cc(C2CC(c3ccc(C)cc3)=NN2C=O)ccc1Oc1nc2c(c(=O)n(C)c(=O)n2C)n1C` (stereo not given): the growth was 80.1%. `CCN(CCC#N)c1ccccc1`: the growth is 101%.

Regarding `O=C(Nc1ccc([N+](=O)[O-])cc1)c1cc2ccccc2cc1O`, the growth is 2.38% (active).

As to `c1ccc2oc(-c3cnc4nonc4n3)cc2c1`, the growth is 71.2%. In the case of `COc1cc2ncnc(Nc3ccc(S(=O)(=O)Nc4nccs4)cc3)c2cc1OCCCN1CCOCC1`, the growth was 111%. Take `COc1ccc(/C(C)=N/NC(=O)c2ccc(S(C)(=O)=O)cc2)cc1OC`: the growth is 96.3%. As to `C=C1C[C@@]2(C)C(CC[C@]3(C)C2CC=C2C4CC(C)(C)C[C@@H](OC(=O)/C(C)=C\C)[C@]4(C(=O)O)CC[C@]23C)C(C)(C)C1=O` (stereo not given in full), the growth was 31.7%. For the compound `Clc1nnc2c3ccccc3ccn12`, the growth was 105%.

Turning to `C#C[C@]1(O)CC[C@H]2[C@@H]3CC=C4c5sc(-c6cccc(Br)c6)nc5CC[C@]4(C)[C@H]3CC[C@@]21C`, the growth was 80.1%.

As for `CCCCCN(CCCCC)C(=O)C(CCC(=O)O)NC(=O)c1ccc(Cl)c(Cl)c1` (stereo not given), the growth was 109%. On to `CS(=O)(=O)c1ccc(C(=O)N2N=C(c3ccccc3)CC2c2ccc3c(c2)OCO3)cc1` (stereo not given), for which the growth is 93.4%.

Regarding `Cc1ccsc1C(=O)CC(=O)C(F)(F)C(F)(F)C(F)(F)F`, the growth was 93%.

Turning to `COc1ccc(Oc2nc(Nc3ccc(N4CCOCC4)cc3)ncc2NC(=O)Nc2cccc(OC)c2)cc1`, the growth was 84.6%. As for `CC1(C)OC2OC3C(CN)OC(c4ccccc4)OC3C2O1` (stereo not given), the growth is 103%. On to `Cc1cc([N+](=O)[O-])c(C)cc1N`, for which the growth is 101%. In the case of `C=CCOc1ccc2c(C)cc(=O)oc2c1`, the growth is 106%. Take `CN(C)c1nc(-c2cccs2)n2nc(-c3ccco3)cc2n1`: the growth is 80.1%. The same measure for `O=C(Cc1ccc([N+](=O)[O-])cc1)Oc1ccccc1`: 128%; for `COc1ccc2[nH]cc(C3(c4c[nH]c5ccc(OC)cc45)C(=O)Nc4ccc(Cl)cc43)c2c1`: 43.5%. Take `C[N+](C)(C)CC(=O)N/N=C\c1ccco1`: the growth was 103%. For `CSc1nc(N)c2[nH]c(-c3cc4ccccc4[nH]c3=O)nc2n1`, the growth is 103%. Take `COc1ccc(N=C2CSc3nnc(-c4cc(F)c(Cl)cc4Cl)n3N2)cc1`: the growth was 10.8%. The result for `CN1C2CCC1/C(=C\c1ccc(F)cc1)C(=O)/C2=C/c1ccc(F)cc1` reads 60.4%; that for `CCC(=O)NC1=C(Cl)C(=O)C(NC(=O)CC)=C(Cl)C1=O`, 129%.

Consider `O=C(c1ccccc1)c1cccc(C(Br)Br)c1`, for which the growth was 107%. The same measure for `Cc1cccc(N=NC(=S)NNc2cccc(C)c2)c1`: 98.3%; for `CCOC(=O)Nc1ccc2nc(N3CCCCCC3)sc2c1`: 59.9%; for `CCOC(=O)N1C2CCC(C2)N1C(=O)OCC`: 113%. The result for `Cc1ccc(NC(=O)c2cc(NCc3cc(O)ccc3O)ccc2O)cc1` reads 98.7%.

For the compound `COc1cc(CN2CCC(N3CCCC3=O)c3ccccc32)cc(OC)c1OC` (stereo not given), the growth is 66.1%. In the case of `CN1C(=O)C(C2=NNC(c3ccccc3C(=O)O)C2)C(=O)N(C)C1=O` (stereo not given), the growth was 102%. In the case of `COc1ccc(/C(C)=N/NC(=O)CSc2nc3ccccc3c(=O)n2CCc2ccc(S(N)(=O)=O)cc2)cc1`, the growth was 87.3%.
